# Screening results deposited in PubChem BioAssay by several laboratories.
# PrPC surface inh = inhibitors of human cell surface prion protein PrPC. actives 0.43% (n = 370,000). P04156. TR-FRET read-out. AID 720596. inhibition, % at 13.8 µM; in the data active means inhibition above about 24%
# GDH-TPI counter-1 = counter-screen for M. tuberculosis FBA inhibitors: GDH-TPI coupled enzymes; inhibition, % at 4.8 µM; AID 588335; GDH-TPI coupled enzyme counterscreen, NADH absorbance; actives 1.2% (n = 360,000); in the data active means inhibition above about 30%
# PrP UTR inh = suppresses PrP 5' UTR mRNA reporter expression; actives 0.35% (n = 340,000); cell-based PrP 5' UTR mRNA reporter, plate reader; inhibition, % (no concentration beside the values); in the data active means inhibition above about 52%
# PfHsp40 rescue = restores yeast growth despite PfHsp40 toxicity; S. cerevisiae expressing PfHsp40, growth rescue, ATP luminescence; growth rescue, % at 12.5 µM; actives 0.68% (n = 340,000); in the data active means growth rescue above about 28%, passing the limit was not always enough;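 further: yeast W303a lacking pdr1 and pdr3 grown in galactose medium; growth measured after three days at 30 °C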
# BJeLR viability = BJeLR cell viability loss; BJeLR (HRASV12) viability, CellTiter-Glo ATP luminescence, 48 h; inhibition, % (no concentration beside the values); actives 0.17% (n = 300,000); in the data active means inhibition above about 50%
# Mtb FBA inh = inhibitors of M. tuberculosis fructose-bisphosphate aldolase | inhibition, % at 1 µM | actives 2.3% (n = 360,000) | P9WQA3 | purified M. tuberculosis FBA, fluorescence read-out
# Target sequence (P9WQA3 whole entry, looked up): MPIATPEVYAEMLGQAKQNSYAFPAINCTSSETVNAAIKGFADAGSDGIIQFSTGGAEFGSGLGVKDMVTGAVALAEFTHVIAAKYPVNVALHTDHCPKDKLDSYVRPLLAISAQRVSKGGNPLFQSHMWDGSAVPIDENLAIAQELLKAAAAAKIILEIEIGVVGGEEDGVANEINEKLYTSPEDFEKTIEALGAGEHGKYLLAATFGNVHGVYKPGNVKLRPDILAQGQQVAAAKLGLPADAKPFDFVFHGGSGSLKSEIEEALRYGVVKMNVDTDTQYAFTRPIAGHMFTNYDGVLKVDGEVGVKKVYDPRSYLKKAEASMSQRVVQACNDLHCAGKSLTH
# Mtb FBA confirm = confirmation of M. tuberculosis fructose-bisphosphate aldolase inhibitors. shares compounds with Mtb FBA inh. purified M. tuberculosis FBA, fluorescence read-out. inhibition, % at 1 µM. actives 78% (n = 5,600). AID 651616
# GDH-TPI counter-2 = GDH-TPI inhibition counter-screen for FBA inhibitors; shares compounds with Mtb FBA inh; GDH-TPI coupled enzyme counterscreen, fluorescence; inhibition, % at 1 µM; actives 81% (n = 5,600); AID 652141; in the data active means inhibition above about 10%
# GDH-TPI DR = GDH-TPI dose response counter-screen for Mtb FBA. shares compounds with Mtb FBA inh. GDH-TPI coupled enzyme assay, fluorescence, artifact counterscreen. IC50, µM. actives 79% (n = 170). AID 652145; call rule not given here
# Numbers stand for hits; – = inactive; · = no result shown; + = active, no number. A selection: hits, their analogues and other compounds. The true share with any hit is near 4.5%. Unless noted, no stated cut-off is given here; in the data, active means inhibition above about 27%; inactive means the rest.
SMILES,PrPC surface inh,GDH-TPI counter-1,PrP UTR inh,PfHsp40 rescue,BJeLR viability,Mtb FBA inh,Mtb FBA confirm,GDH-TPI counter-2,others
CCN(CC)CCNc1nc(SC)nc2sc3c(c12)CCN(C)C3,–,–,–,–,–,41.0,96.5,75.1,
Cc1ccnc(NS(=O)(=O)Cc2ccccc2)c1,–,–,–,–,–,44.5,103.4,67.7,
CCS(=O)(=O)Nc1ccccc1C(N)=O,–,–,–,–,–,44,–,–,GDH-TPI DR=4.3
Cc1oc(C)c(C(=O)Nc2ccc(CC(=O)O)cc2)c1C(=O)Nc1ccc(CC(=O)O)cc1,–,–,–,–,–,48,–,–,GDH-TPI DR=–
COc1ccc(-n2nc(C(=O)NCC(=O)NCCCN3CCN(C)CC3)c3ccccc3c2=O)cc1,–,–,–,–,–,–,·,·,
Cc1ccc(NC(=S)Nc2cccc3ccccc23)cc1F,–,–,–,–,–,46.5,+,167.8,
Cc1cc(C(=O)NCc2ccccc2)c(=O)[nH]c1C,–,–,–,–,–,56,103,74,
O=C(O)[C@@H]1CCCN1C(=O)COc1ccc2c3c(c(=O)oc2c1)CCC3,–,–,–,–,–,42,92,68,
c1coc(-c2cnc3ccccc3n2)c1,–,–,·,·,·,105.8,68.8,46.0,
COC(=O)C1CN(Cc2ccc(Cl)cc2)CCS(=O)(=O)N1Cc1cn(Cc2ccc(C)cc2)nn1 (stereo not given),–,·,·,·,·,·,·,·,
CCCCNC(=O)C[C@H]1C[C@@]2(C(=O)OC)C(=C[C@H](C(C)C)O[C@@H]2C2CC2)N(Cc2ccco2)C1=O,–,·,·,·,·,·,·,·,
CCOc1ccccc1/C=N/Nc1ccnc(=O)[nH]1,–,–,·,–,–,–,·,·,
Oc1ccccc1C=Nn1c(-c2ccccc2F)n[nH]c1=S,–,·,·,·,·,·,·,·,
CCOC(=O)C1CCN(C(=O)c2ccc(OC)cc2OC)CC1,–,–,–,–,–,–,·,·,
NC(=O)Nc1ccc(C(=O)OCC(=O)N2CCCC2=O)cc1,–,–,–,–,·,–,·,·,
CC(C)(C)c1ccc(C2=CC(c3ccccc3)n3ncnc3N2)cc1 (stereo not given),·,–,–,–,–,–,·,·,
O=C(NCC(c1ccccc1)c1ccccc1)[C@H](Cc1ccccc1)NC1(C(=O)NC2CCCCC2)CCOCC1,–,·,·,·,·,·,·,·,
N#Cc1c(-c2ccc(C(F)(F)F)cc2)cc(-c2ccccc2)[nH]c1=S,–,–,–,–,–,–,·,·,
COCCCNC(=O)C[C@H]1C[C@@]2(C(=O)OC)C(=C[C@H](C(C)C)O[C@@H]2C2CC2)N(CCc2ccc(OC)c(OC)c2)C1=O,–,·,·,·,·,·,·,·,
COc1ccc2cc3cc(C(=O)N4CCN(Cc5ccc6c(c5)OCO6)CC4)oc3nc2c1,–,46,–,–,–,59,+,+,
CCCCN(C)CCNC(=O)c1c[nH]c2ccc(S(=O)(=O)N(CC)CC)cc2c1=O,–,–,–,–,–,29.2,51.2,51.6,
Cc1onc(-c2ccccc2Cl)c1C(=O)Nc1nnc(-c2ccc(Cl)cc2Cl)s1,–,–,–,–,–,62.1,67.7,56.8,
CCCCn1c(N)c(N(CCOC)C(=O)COC(=O)c2ccccc2OCC)c(=O)[nH]c1=O,–,–,–,–,–,–,·,·,
Cc1csc(NC(=O)c2ccc(COc3cccc(F)c3)o2)n1,–,·,·,·,·,·,·,·,
Cc1ccc2nc(-c3ccc(NC(=O)COC(=O)c4cncc(Br)c4)cc3)sc2c1,–,–,–,–,–,40,33,26,
SMILES,PrPC surface inh,GDH-TPI counter-1,PrP UTR inh,PfHsp40 rescue,BJeLR viability,Mtb FBA inh,Mtb FBA confirm,GDH-TPI counter-2,others
Clc1ccc2oc(-c3cccnc3)nc2c1,–,–,–,–,–,–,·,·,
COc1ccc(-c2ccc(-c3noc(C4CCCCC4)n3)c(OC)n2)cc1,–,–,–,–,–,28.3,+,+,
COc1ccc(-c2nc3nc(N)nn3cc2C)cc1F,–,–,–,–,–,28,82,70,
CCC1(C)Cc2[nH]c(=O)c(C#N)cc2CO1 (stereo not given),–,–,–,–,–,68.5,–,–,
COc1ccc(-c2nc3c(-c4ccc(F)cc4)cnn3cc2C)cc1F,–,–,–,–,–,–,·,·,
COc1ccccc1CCN=C(N)NS(=O)(=O)c1ccccc1F,–,–,–,–,–,51,+,175,
COc1ccccc1-c1coc2c(CN3CCOCC3)c(O)ccc2c1=O,–,–,–,–,–,73,153,124,
O=c1c2ccccc2c(/C=N/c2nnc(Cc3ccccc3)s2)c(O)n1-c1ccc(Cl)cn1,–,–,–,–,–,–,·,·,
C=CCN1[C@H](C#N)[C@@H](c2ccc(C#Cc3cccnc3)cc2)[C@H]1CO,–,·,·,·,·,·,·,·,
Cc1ccc(-c2nc(P(=O)(c3ccccc3)c3ccccc3)c(N3CCOCC3)o2)cc1,–,–,–,–,–,–,·,·,
c1coc(C2Nc3ccccc3-c3nc4ccccc4n32)c1 (stereo not given),–,–,–,–,–,101,153,120,
Cc1cccc(S(=O)(=O)c2c(N)n(/N=C/c3cccnc3)c3nc4ccccc4nc23)c1,–,–,–,–,–,–,·,·,
CCOC(=O)c1cc2c3ccccc3n(CC)c2nc1N,–,–,–,–,–,37,+,+,
CCCc1cc(=O)oc2cc(OCc3ccc(C(=O)O)o3)ccc12,–,–,–,–,–,35.8,–,–,GDH-TPI DR=4.82
Cc1ccc(NS(=O)(=O)c2ccc(Br)cc2)nc1,–,–,–,–,–,28.4,+,+,
CC(C)CCN(CCC(C)C)CC(O)Cn1c2ccccc2c(=O)c2ccccc21 (stereo not given),–,–,–,–,–,31,45,35,
O=C1CC(c2ccc3c(c2)OCO3)N=C2N(Cc3ccc4c(c3)OCO4)C/C(=C/c3ccccc3)N12 (stereo not given),–,·,·,·,·,·,·,·,
O=C(NCCc1ccc(Cl)cc1Cl)C1=CC=CN2CCS(=O)(=O)N=C12,–,–,–,–,·,27,178,129,
CCCN1CNc2c(c(=O)[nH]c(=S)n2CCc2cccc(Cl)c2Cl)C1,–,·,·,·,·,·,·,·,
CCCCNC(=O)C1CCCN1C(=O)Nc1cc(C)cc(C)c1 (stereo not given),–,·,·,·,·,·,·,·,
COc1ccccc1-c1oc2ccccc2c1-c1ccc2cc[nH]c2c1,–,–,–,–,·,–,·,·,
CN(C)c1nc(OCCNC(=O)COc2ccccc2Cl)nc(N(C)C)n1,–,–,–,–,–,55,+,189,
